3T3 cytotox – kills NIH 3T3 cells | NIH 3T3 viability, CellTiter-Glo ATP luminescence, 48-72 h | Potency, µM (highest dose often 96.7 µM), without a hit: at the top dose activity change, negative = cytotoxicity, actives largely listed as inhibitors | actives 4.3% (n = 94,000) | AID 1345082; note: nearly all actives have a fitted effect of over 55% in size
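Viability of NIH 3T3 cells after 48 or 72 hr compound treatment at 37 °C was assessed by CellTiter-Glo, with luminescence imaged following a 10 min room-temperature step.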
HEK cytotox – cytotoxic compounds in HEK 293 cells; AID 1345083; Potency, µM (titrated, usually from 115 µM), inactives show at the highest dose activity change, negative = cytotoxicity, actives largely listed as inhibitors; actives 6.6% (n = 94,000); HEK 293 viability, ATP luminescence (CellTiter-Glo), 48-72 h; note: nearly all actives have a fitted effect of over 60% in size
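Cells seeded first (HEK 293, 250 cells/well), then compound added by pintool. Incubation ran 48 or 72 hr at 37 degree Celsius. CellTiter-Glo was added and luminescence imaged after 10 min at room temperature.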
NPR1 antag – antagonists of human natriuretic peptide receptor Npr1 | Potency, µM (highest dose often 46.3 µM), for inactives: top-dose activity change, negative = inhibition, most hits filed as inhibitors | HEK293 hNpr1 GloSensor cGMP, ANP-stimulated luminescence | P16066 | actives 1.6% (n = 76,000); calls by dose curve; note: nearly all actives have a fitted effect of over 60% in size
Target sequence (P16066 whole entry, looked up): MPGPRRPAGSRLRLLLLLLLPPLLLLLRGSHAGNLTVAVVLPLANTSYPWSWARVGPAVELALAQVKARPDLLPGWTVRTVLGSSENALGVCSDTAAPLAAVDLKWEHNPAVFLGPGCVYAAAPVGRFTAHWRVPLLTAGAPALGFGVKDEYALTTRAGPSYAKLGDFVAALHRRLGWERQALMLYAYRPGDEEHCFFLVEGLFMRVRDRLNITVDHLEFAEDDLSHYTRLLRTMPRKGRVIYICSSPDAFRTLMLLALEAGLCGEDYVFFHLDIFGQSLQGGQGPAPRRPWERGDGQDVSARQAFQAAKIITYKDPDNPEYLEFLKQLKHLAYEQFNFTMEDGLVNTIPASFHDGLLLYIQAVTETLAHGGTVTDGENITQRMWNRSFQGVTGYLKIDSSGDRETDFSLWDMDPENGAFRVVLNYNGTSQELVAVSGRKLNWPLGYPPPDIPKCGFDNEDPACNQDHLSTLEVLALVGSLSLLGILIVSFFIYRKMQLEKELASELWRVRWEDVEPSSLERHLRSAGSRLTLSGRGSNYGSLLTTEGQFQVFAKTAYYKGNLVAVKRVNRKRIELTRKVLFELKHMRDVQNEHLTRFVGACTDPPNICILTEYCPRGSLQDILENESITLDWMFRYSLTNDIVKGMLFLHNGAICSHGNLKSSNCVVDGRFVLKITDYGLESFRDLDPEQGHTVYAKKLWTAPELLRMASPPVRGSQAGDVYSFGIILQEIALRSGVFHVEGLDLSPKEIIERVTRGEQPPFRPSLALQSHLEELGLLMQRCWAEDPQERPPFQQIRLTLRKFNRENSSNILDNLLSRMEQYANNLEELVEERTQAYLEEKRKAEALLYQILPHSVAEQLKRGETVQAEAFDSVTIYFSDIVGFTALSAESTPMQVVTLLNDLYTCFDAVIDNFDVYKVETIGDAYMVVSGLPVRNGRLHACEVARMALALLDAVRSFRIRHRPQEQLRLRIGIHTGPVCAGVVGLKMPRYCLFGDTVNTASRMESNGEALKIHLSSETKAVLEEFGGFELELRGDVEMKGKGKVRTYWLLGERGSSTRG
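Compound pre-incubated 30 min at room temperature on GloSensor-loaded HEK293 cells stably carrying hNpr1 and the pGS-40F cGMP biosensor. Stimulation uses hNppA at 0.1 nM final; luminescence is taken at baseline and 20 min post-agonist.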
FLuc inh – inhibitors of firefly (Photinus pyralis) luciferase; purified P. pyralis luciferase, luminescence, biochemical; actives 2.5% (n = 76,000); Potency, µM (titrated, usually from 115 µM), usual class: inhibitors; AID 1347043; note: nearly all actives have a fitted effect of over 65% in size
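Biochemical qHTS: compound (6-point titration) added to 10uM D-luciferin plus 10uM ATP in Tris acetate pH 7.5 buffer with Mg, Tween-20 and BSA, then purified enzyme at 10nM; light output imaged.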
* hit, by the source's call; i = inactive; ? = inconclusive; . = not tested or not shown; [ ] = another dose, or the depositor's remark. A selection: hits, their analogues and other compounds. The true share with any hit is near 11%. Unless noted, calls come from the whole dose curve; as a rule, active = well fitted curve in the direction sought with a large enough effect; inconclusive = small, poorly fitted or top-dose-only effect, or another doubt; inactive = no such curve, though single readings can be large; an effect the other way counts as inactive or inconclusive. % is set by controls: 0 for no effect and ±100 for the full control effect; potency is the fitted concentration of half-maximal effect.

SMILES	3T3 cytotox	HEK cytotox	NPR1 antag	FLuc inh
c1ccc(CN2CCNc3cc(-c4ccncc4)ncc3C2)cc1	-19%[138 µM]	?	2%[70.6 µM]	?
O=C1COc2ccc(-c3ccccc3)nc2CN1Cc1ccccc1	?	112µM*	-16%[70.6 µM]	i
COC[C@@H]1[C@H](C(=O)NCCC(C)C)CCC(=O)N1C	-2%	-6%	.	.
COc1cccc(NC(=O)c2ccnc(-c3nnc4ccc(N(C)C)nn34)c2)c1	32µM*	?	-1%[70.6 µM]	i
OCC1CN(C2CCC2)CC12CCN(Cc1ccc(Br)o1)CC2 (centres undefined)	?	?	-9%	i
COCCN1C(=O)c2cccn2CC1CNC(=O)c1n[nH]c(=O)c2ccccc12 (centres undefined)	i	-8%	5%	i
COc1ccc(-c2noc(CC3CCN(C(=O)c4cc(OC)cc(OC)c4)CC3)n2)cc1	?	35µM*	?	i
CN(Cc1ccccn1)Cc1cccn1C	-9%[174 µM]	-5%[230 µM]	-5%[70.6 µM]	i
CCCCCNC(=O)Cc1csc2nc(C)c(-c3cc(C)n(-c4cccc(C)c4C)n3)c(=O)n12	?	?	4%	i
O=C(C1CCCN(c2nccc(Nc3ccccc3F)n2)C1)N1CCCC1 (centres undefined)	32µM*	45µM*	.	.
Cc1nn(-c2ccc(C(F)(F)F)cc2)c(C)c1[C@@H]1C=C[C@@H](NC(=O)Nc2cccc(C#N)c2)C1	25µM*	?	?	7.1µM*
O=C(NCC1CCCCC1)C1CCN(c2nccc(Nc3ccccc3Cl)n2)CC1	32µM*	35µM*	.	.
COc1cccc(CC(=O)N2CCC3(CC2)CC(Cc2nc(-c4ccncc4)no2)CCO3)c1 (centres undefined)	?	40µM*	?	i
Cc1ccc(S(=O)(=O)N2CCOC3(CNCCOC3)C2)cc1F (centres undefined)	-9%	4%	2%	i
CCn1cc(S(=O)(=O)N2CCC3(CC2)CC(OCC2CC2)CCO3)cn1 (centres undefined)	-8%	-9%	-7%	i
O=C(NC1CCCc2c1[nH]c1ccccc21)c1ccccc1 (centres undefined)	?	?	-10%	i
CC(=O)N1CCN(c2nc3c(s2)CC(C(=O)NCc2ccc(C(C)C)cc2)CC3)CC1 (centres undefined)	?	45µM*	?	i
Cc1nn(-c2ccccc2)c2c1C(C1CC1)N(C1CN(C(=O)Cc3cccc(Cl)c3)C1)C2=O (centres undefined)	?	25µM*	.	.
Cc1cccc(CN2CCNc3cc(Nc4cccnc4)ncc3C2)c1	?	?	0%[70.6 µM]	i
Cc1ccc(NC(=O)c2ccc3c(c2)N(C)C2CCCCN2C3=O)cc1 (centres undefined)	-26%	?	0%	40µM*
Cn1ncc2c(C(=O)Nc3ccccc3F)cc(-c3ccc(C(F)(F)F)cc3)nc21	35µM*	?	.	.
O=C(NCCCN1CCCC1)c1ccc(-c2ccc(N3CCCCC3)nc2)cc1	?	?	0%	?
Cc1noc(C)c1COc1ccc(C(=O)N[C@@H]2CN(C(=O)Nc3cccc(C(F)(F)F)c3)CCC[C@H]2O)cc1	?	?	-5%	i
CCn1cnnc1-c1nn(C)c2c1CN(C(=O)Cc1ccc(NC(C)=O)cc1)CC2	-1%	i	4%	i
CCOCCn1c(=O)[nH]c2cc(C(=O)NCCc3ccc(C)s3)ccc21	-25%	?	4%	40µM*
SMILES	3T3 cytotox	HEK cytotox	NPR1 antag	FLuc inh
COc1ccc(-c2cc3c(=O)n(CCNC(=O)c4sccc4C)ccn3n2)cc1	-18%	?	-13%	4.5µM*
O=C(NCCCc1ccccc1)c1ccc2nc(-c3cccnc3Cl)oc2c1	45µM*	?	.	.
O=C(COc1ccccc1)Nc1cccn2nc(C3CCC3)nc12	?	?	3%	i
Cc1ccc(-c2cn3c(n2)CO[C@@H](CNS(C)(=O)=O)C3)cc1	-11%[174 µM]	1%[172 µM]	4%[70.6 µM]	i
Cc1noc(C)c1-c1cc2cc(C(C)C)oc2c(Nc2ccn(C)n2)n1	?	63µM*	1%[70.6 µM]	i
COc1ccc(-c2noc([C@@H]3Cc4nc[nH]c4CN3Cc3cccs3)n2)cc1	89µM*	?	-17%[70.6 µM]	71µM*
COC1CCOC2(CCN(C(=O)NCCc3ccccc3)CC2)C1 (centres undefined)	2%	5%	-3%	28µM*
COC1CCN(C(=O)c2ccnc(-c3nnc4ccc(N(C)c5ccccc5)nn34)c2)CC1	3.5µM*	?	-6%	i
COc1ccccc1-n1c(=O)c(C(=O)NCc2cccc(F)c2)nc2cccnc21	-1%	i	.	.
COCC(=O)N1CCN(Cc2ccccc2-c2cccnc2)CC1	-25%[138 µM]	-17%[172 µM]	.	.
COc1ccc(-c2ccc(C(=O)NC3CC3)cc2)nn1	?	89µM*	.	.
CN1Cc2nc(NCc3ccccc3)ccc2OCC1=O	?	?	?	i
Cc1ccc(-c2cccc(C=O)c2)cc1Cl	?	0%[230 µM]	.	.
COc1ccc(-c2cc(N3CCC(NC(=O)c4ccc(C)cc4C)C3)n[nH]2)cc1 (centres undefined)	?	?	-10%	i
C#CCNC(=O)[C@H]1O[C@H](CCN2CCN(c3ccccc3)CC2)CC[C@@H]1O	i	-4%[172 µM]	9%[70.6 µM]	i
O=C(NC1CCCCC1)N1Cc2[nH]cnc2C[C@H]1c1nc(-c2ccncc2)no1	-11%[174 µM]	-1%[172 µM]	1%[70.6 µM]	i
COc1ccc(-c2cc(N3CCC(NC(=O)c4ccc(Cl)cc4)CC3)n[nH]2)cc1	?	45µM*	?	i
O=C(CC1CCOCC1)Nc1ccc(OC(F)(F)F)cc1	-14%	-18%	-13%	?
CC#CCn1cc2c3c(cccc31)[C@H](CC(C)C)N[C@H](C(=O)NC1CCCC1)C2	35µM*	45µM*	-9%[70.6 µM]	i
COc1cc2c(cc1-c1ccc(OC(F)(F)F)cc1)OCC(C)(C)CC2CO (centres undefined)	?	22µM*	.	.
O=C(NC1CCCN(c2cc(-c3ccccc3)[nH]n2)C1)c1ccc2nc[nH]c2c1 (centres undefined)	-6%	-12%	2%	32µM*
CCC1=C(C(=O)OC)C(c2ccccc2C)N2C(CC(=O)NC3CC3)=CSC2=N1 (centres undefined)	-33%	?	-21%	i
COc1ccc(CC(=O)N2[C@@H](c3ccccc3)[C@@H](C(=O)O)C[C@]23CCCCN(C)C3=O)cc1	?	-14%	.	.

Source: PubChem
